# Data from PubChem BioAssay AID2315 (National Center for Advancing Translational Sciences (NCATS), 2010).
# About 27,000 (9.3%) of roughly 290,000 compounds were called active. No stated cut-off is given here; in the data, active means inhibition mostly above about 28% (no sharp cut-off); inactive means mostly below about 43%. What follows is part of a selection rich in actives, with near analogues and random picks from the rest.
# Assay: A qHTS for Small Molecule Inhibitors of Shiga Toxin; further: 0% is about no effect
# Details: Vero cells, Shiga toxin protein synthesis inhibition reporter; at 38.7 µM, stronger effect = higher value
row,SMILES,inhibition
1,CCCn1c(C2CCCN2c2nc(-c3ccc(OC)cc3)cs2)nc2ccccc21 (stereo not given),4.08% (inactive)
2,CSc1ccccc1-c1nnc(-c2ccc(Cl)cc2)o1,0% (active)
3,CC(=O)c1ccc(N2CCN(CC(O)c3ccccc3)CC2)cc1 (stereo not given),26.5% (inactive)
4,C=C1CCN(C(CC(C)C)C(=O)NCc2cc(OC)c(OC)c(OC)c2)S(=O)(=O)c2ccccc21 (stereo not given),-0.34% (inactive)
5,Cn1cccc1/C=N/NC(=O)c1ccc(OC(F)(F)C(F)F)cc1,33.1% (active)
6,Cc1ccc(NC(=O)CCN2C(=O)c3ccccc3C2=O)cc1C,7.31% (inactive)
7,COc1ccc(NC(=O)CCCN2C(=O)C(c3ccccc3)Oc3cccnc32)cc1 (stereo not given),-5.94% (inactive)
8,CCCCSc1nc2ccccc2[nH]1,79.8% (active)
9,O=C(Nc1cccc(NC(=O)c2cccc(F)c2)c1)c1ccccc1,21.2% (inactive)
10,CCN(CC)CCCNC(=O)c1c(O)c2cc(F)cc3c2n(c1=O)C(C)CC3 (stereo not given),2.56% (inactive)
11,COCCSc1nnc(NC(=O)CCS(=O)(=O)Cc2ccccc2)s1,-28.2% (inactive)
12,CCCCOc1ccc(CSC(=N)N)cc1[N+](=O)[O-],-5.85% (inactive)
13,Cc1cccc(NC(=S)N2CCC(c3nc4ccccc4s3)CC2)c1,-9.34% (inactive)
14,Cc1cc(C)c[n+](-c2nc3ccccc3nc2[N-]S(=O)(=O)c2cccs2)c1,1.54% (inactive)
15,Cc1ccc(NC(=S)NCc2ccccc2Cl)c(C)c1,-19.8% (inactive)
16,O=C(NC1CCCCC1)C1c2ccccc2C(=O)N1Cc1ccco1 (stereo not given),2.78% (inactive)
17,Cc1ccc2c(CSc3nncs3)cc(=O)oc2c1,120% (active)
18,COc1ccc(SC[C@H](Cc2ccccc2)N2CCN(CCc3ccccc3)CCC2=O)cc1,-7.36% (inactive)
19,CCOC(=O)N1CCN(C(=O)COCc2cc(-c3ccc4c(c3)OCO4)on2)CC1,-7.65% (inactive)
20,COc1ccc(N(CC(=O)Nc2cc(OC)ccc2OC)S(=O)(=O)c2c(C)noc2C)cc1,-2.51% (inactive)

row,SMILES,inhibition
1,COc1ccc(-n2cnc3cc(NCc4ccco4)ccc32)cc1,66.3% (inactive)
2,COc1ccc(N(CC(=O)N2CCCCCC2)S(=O)(=O)c2ccccc2)cc1,32.1% (inactive)
3,S=C(Nc1ccc(Cl)cc1Cl)N1CCCC1,88.2% (active)
4,COc1cccc(NC(=O)c2ccc(S(=O)(=O)N(C)C)cc2)c1,70.6% (inactive)
5,Cc1ccc(C(=O)NC(=S)NCCN2CCOCC2)cc1,57.3% (active)
6,CC(C)S(=O)(=O)c1csc(NC(=O)Nc2ccc(Cl)cc2)c1Cl,37.4% (inactive)
7,CCC(C)C(NC(=O)C1CCC(=O)N1C(=O)OCc1ccccc1)C(=O)NC(C(=O)N1CCCC1C(N)=O)C(C)CC (stereo not given),-2.25% (inactive)
8,Cc1nc(C)c(C(=O)Nc2ccc(C)c(F)c2)o1,0.239% (inactive)
9,Oc1cccc2ccc(/C=C/c3ccc(Br)s3)nc12,112% (active)
10,CCC(C)c1ccccc1NC(=O)CN(C)CC(=O)Nc1ccccc1SC (stereo not given),-5.67% (inactive)
11,O=C(CC1C(=O)NCCN1Cc1ccc(-c2ccccc2)cc1)NCC1CCOCC1 (stereo not given),-14.6% (inactive)
12,Cc1ccc(CNC(=O)C2CCCN2S(=O)(=O)c2ccc3c(c2)C(C)(C)C(=O)N3C)cc1 (stereo not given),-2.07% (inactive)
13,CCNC(=O)CCc1nc(-c2ccc(C(C)(C)C)cc2)no1,42.8% (active)
14,Cc1ccc(S(=O)(=O)Nc2nc3ccccc3s2)cc1[N+](=O)[O-],-15.3% (inactive)
15,CCOC(=O)CCCN1CC(O)=C(c2nc3ccccc3s2)C1=N,21.6% (inactive)
16,Cc1c(Cl)cnc(NC(=O)COC(=O)c2ccc(S(=O)(=O)NCc3ccco3)cc2)c1Cl,-13.9% (inactive)
17,CCOC(=O)c1csc(NC(=O)Nc2cccc(OC)c2)n1,-3.25% (inactive)
18,Cn1ccc(=Nc2ccc(NC(=O)c3ccc(N=c4ccn(C)c5ccc([N+](=O)[O-])cc45)cc3)cc2)cc1,-0.904% (inactive)
19,Cc1ccc(C(=O)NC2CCN(C(=O)Nc3ccc(F)cc3)CC2)cc1,-7.26% (inactive)
20,Cc1nc2ccc(NC(=O)N3CCC(c4ccccc4)C3)cc2nc1C (stereo not given),2.35% (inactive)

row,SMILES,inhibition
1,COc1ccccc1CCNS(=O)(=O)c1cn(C)nc1C,-8.83% (inactive)
2,CCc1nc(Nc2ccc(NC(C)=O)cc2)c2oc3ccccc3c2n1,-2.91% (inactive)
3,Nc1ccc(Nc2ccccc2)cc1,-17% (inactive)
4,CN(CC(=O)N1CCN(c2ccccc2)CC1)S(=O)(=O)c1cccs1,63.8% (active)
5,N=C1C(c2nc3ccccc3s2)=C(O)CN1NC(=O)c1ccc([N+](=O)[O-])cc1,49.3% (active)
6,Cc1sc2ncn(CC(=O)NCCCC(=O)N(C)Cc3ccccc3)c(=O)c2c1C,-9.55% (inactive)
7,Cc1ccc2c(C)c(C(=O)N3CCC(N4CCC(C(=O)NC5CC5)CC4)CC3)oc2c1,-13.3% (inactive)
8,COc1cccc2c(N/N=C/c3ccco3)cc(C)nc12,63.5% (inactive)
9,O=C(NCc1cn2ccsc2n1)Nc1ccc(Cl)cc1,-6.11% (inactive)
10,CC(C)c1ccc(/C=C2\NC(=O)NC2=O)cc1,38.8% (inactive)
11,CCc1cccc(CC)c1NC(=S)Nc1ccc2cn[nH]c2c1,-6.34% (inactive)
12,C=C(C)C(=O)Nc1cccc(C(C)=O)c1,-10.8% (inactive)
13,COC(=O)Cn1cc(C(=O)c2cccs2)c2ccccc21,2.14% (inactive)
14,COc1ccc(Cc2nnc(SCC(=O)Nc3ccc(C)c(C)c3)o2)cc1OC,-3.66% (inactive)
15,Cc1cccc(NC(=O)CSc2nc3[nH]ncc3c(=O)[nH]2)c1,-11.6% (inactive)
16,CN1/C(=C\C(=O)c2cccnc2Cl)C(C)(C)c2ccccc21,-10.8% (active)
17,CCn1c(SCC(=O)NC2=NCCS2)nnc1C(C)NC(=O)c1ccccc1F (stereo not given),-15.6% (inactive)
18,Nc1cc(N2CCCCCC2)c2nonc2c1[N+](=O)[O-],-13.9% (inactive)
19,Cc1nn(-c2ccccc2)c(C)c1C(=O)OCC(=O)NC(=O)NC1CCCCC1,-5.78% (inactive)
20,COc1ccc(NC(=O)NN2CCN(C)CC2)c(OC)c1,-17.8% (inactive)
